From PubChem BioAssay (Tox21)
Records with an inconclusive call do not appear. Where a call stands in place of a potency, no number is given. A number with no mark means an inactive call. Activity calls are given as the source filed them. Unless noted, the call rests on the fitted dose curve; in most records, active means well fitted curve in the direction sought with a large enough effect in the repeat runs; inconclusive means weak or mixed curves; inactive means no such curve, though single readings can be large; an effect the other way counts as inactive or inconclusive.

Assays:
[1] = qHTS assay to identify small molecule antagonists of the thyroid receptor (TR) signaling pathway - cell viability counter screen (AID 743064); further: nearly all actives have a fitted effect of over 50% in size
In short: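 Counter screen for cytotoxicity: compound plus T3 (1 nM final) on GH3.TRE-Luc cells, 23.5 h at 37 °C, then fluorescence viability readout with CellTiter-Fluor.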

[2] = qHTS assay to identify small molecule antagonists of the thyroid receptor (TR) signaling pathway (AID 743065); further: series mostly up to about 70 µM; nearly all actives have a fitted effect of over 55% in size
In short: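 GH3.TRE-Luc rat pituitary cells (two TREs driving luciferase) were dosed with compound, then stimulated with 1 nM T3 (final) for 23.5 h at 37 C. ONE-Glo luminescence was the read-out, with CellTiter-Fluor fluorescence as the cytotoxicity counter-screen.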

[3] = test system: thyroid hormone receptor (rat, GH3 cells); experiment: qHTS assay to identify small molecule agonists of the thyroid receptor (TR) signaling pathway (AID 743066; calls by dose curve)
[4] = qHTS assay to identify small molecule antagonists of the estrogen receptor alpha (ER-alpha) signaling pathway - cell viability counter screen (AID 743074; calls by dose curve;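 further: HEK293 cells carrying ER-alpha-UAS-bla reporter stimulated with 17beta-estradiol; nearly all actives have a fitted effect of over 45% in size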)
[5] = qHTS assay to identify small molecule antagonists of the estrogen receptor alpha (ER-alpha) signaling pathway using the BG1 cell line - cell viability counter screen (AID 743081);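 further: compound given together with 17beta-estradiol as the ER stimulus; series mostly up to about 70 µM; nearly all actives have a fitted effect of over 45% in size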
[6] = qHTS assay to identify aromatase inhibitors - cell viability counter screen (AID 743084);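 further: cells stimulated with testosterone during compound exposure; nearly all actives have a fitted effect of over 55% in size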
[7] = qHTS assay to identify small molecule that activate the aryl hydrocarbon receptor (AhR) signaling pathway - cell viability counter screen (AID 743086);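 further: HepG2 liver cells carrying the AhR DRE luciferase reporter; series mostly up to about 70 µM; nearly all actives have a fitted effect of over 45% in size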
In short: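 HepG2-AhR-luc (HG2L7.5c1) cells, 4000/well, treated 24 h at 37 C with compound; viability measured as CellTiter-Fluor fluorescence after 30 min in the same wells as the luciferase read.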

[8] = qHTS assay to identify small molecule antagonists of the peroxisome proliferator-activated receptor gamma (PPARg) signaling pathway - cell viability counter screen (AID 743194); further: nearly all actives have a fitted effect of over 55% in size
In short: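 Cytotoxicity counter screen in PPARg-bla HEK293H cells, same wells as reporter assay. Compounds plus 50 nM rosiglitazone (final) for 17 h at 37 C, then viability read by CellTiter-Glo luminescence.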

[9] = qHTS assay for small molecule agonists of the antioxidant response element (ARE) signaling pathway (AID 743202; active means well fitted activation curve with a large enough effect in the signal ratio in the repeat runs, not every such curve was filed as active; the % refers to the signal ratio; further: potency means the concentration at half of the fitted maximal effect)
In short: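 ARE-bla HepG2 cells (beta-lactamase reporter under the antioxidant response element), plated 5 hours, then exposed to compounds 16 hours at 37 C. LiveBLAzer B/G FRET substrate added for 2 hours at room temperature; fluorescence intensity read.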

[10] = qHTS assay for small molecule agonists of the antioxidant response element (ARE) signaling pathway - cell viability counter screen (AID 743203; calls by dose curve; further: nearly all actives have a fitted effect of over 55% in size)
In short: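 Compounds in DMSO were pinned onto ARE-bla HepG2 cells plated 5 hrs earlier at 2,000 cells/well. Sixteen hours later at 37C/5% CO2, CellTiter-Glo was added and luminescence measured after 30 min at room temperature.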

[11] = qHTS assay for small molecule activators of the heat shock response signaling pathway - cell viability counter screen (AID 743209); further: nearly all actives have a fitted effect of over 50% in size
In short: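 Counter screen for cytotoxicity in HeLa HSE-bla reporter cells. Treatment was 5 h at 37 C; viability was detected by luminescent ATP assay (CellTiter-Glo) in the same wells as the beta-lactamase read.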

[12] = qHTS assay for small molecule activators of the heat shock response signaling pathway (AID 743210; active means well fitted activation curve with a large enough effect in the signal ratio in the repeat runs, with a control signal flat, not every such curve was filed as active; the % refers to the signal ratio; further: series mostly up to about 63 µM)
In short: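 HSE-bla HeLa cells (beta-lactamase reporter under heat shock response elements), plated overnight, then exposed to compounds 5 h at 37 C; LiveBLAzer B/G FRET substrate added, 2.5 h at room temperature, fluorescence intensity read.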

[13] = target: Aromatase (Homo sapiens) (UniProt P11511); experiment: qHTS assay to identify aromatase inhibitors (AID 743083); further: nearly all actives have a fitted effect of over 55% in size; further: potency means the concentration at half of the fitted maximal effect
Chain of Aromatase (Homo sapiens) (P11511 whole entry, looked up): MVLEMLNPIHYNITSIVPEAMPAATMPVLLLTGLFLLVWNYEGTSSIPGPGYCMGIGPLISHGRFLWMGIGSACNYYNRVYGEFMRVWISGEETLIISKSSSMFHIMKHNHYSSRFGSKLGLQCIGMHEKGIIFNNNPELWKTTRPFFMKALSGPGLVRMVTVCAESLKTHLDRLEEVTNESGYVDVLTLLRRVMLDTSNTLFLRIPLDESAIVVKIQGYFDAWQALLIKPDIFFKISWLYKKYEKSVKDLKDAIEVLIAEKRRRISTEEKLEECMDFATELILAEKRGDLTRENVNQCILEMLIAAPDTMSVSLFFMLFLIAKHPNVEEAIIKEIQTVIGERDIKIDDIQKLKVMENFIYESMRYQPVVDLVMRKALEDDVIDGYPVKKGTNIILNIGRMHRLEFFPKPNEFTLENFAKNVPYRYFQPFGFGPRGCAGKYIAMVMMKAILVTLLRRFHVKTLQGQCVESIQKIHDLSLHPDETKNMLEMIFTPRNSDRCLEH

[14] = target: Aryl hydrocarbon receptor (Homo sapiens) (UniProt P35869); experiment: qHTS assay to identify small molecule that activate the aryl hydrocarbon receptor (AhR) signaling pathway (AID 743085); further: nearly all actives have a fitted effect of over 15% in size; further: potency means the concentration at half of the fitted maximal effect;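 on activation: HG2L7.5c1 human HepG2 liver cells with stably integrated DRE-driven firefly reporter; series mostly up to about 70 µM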
Chain of Aryl hydrocarbon receptor (Homo sapiens) (P35869 whole entry, looked up): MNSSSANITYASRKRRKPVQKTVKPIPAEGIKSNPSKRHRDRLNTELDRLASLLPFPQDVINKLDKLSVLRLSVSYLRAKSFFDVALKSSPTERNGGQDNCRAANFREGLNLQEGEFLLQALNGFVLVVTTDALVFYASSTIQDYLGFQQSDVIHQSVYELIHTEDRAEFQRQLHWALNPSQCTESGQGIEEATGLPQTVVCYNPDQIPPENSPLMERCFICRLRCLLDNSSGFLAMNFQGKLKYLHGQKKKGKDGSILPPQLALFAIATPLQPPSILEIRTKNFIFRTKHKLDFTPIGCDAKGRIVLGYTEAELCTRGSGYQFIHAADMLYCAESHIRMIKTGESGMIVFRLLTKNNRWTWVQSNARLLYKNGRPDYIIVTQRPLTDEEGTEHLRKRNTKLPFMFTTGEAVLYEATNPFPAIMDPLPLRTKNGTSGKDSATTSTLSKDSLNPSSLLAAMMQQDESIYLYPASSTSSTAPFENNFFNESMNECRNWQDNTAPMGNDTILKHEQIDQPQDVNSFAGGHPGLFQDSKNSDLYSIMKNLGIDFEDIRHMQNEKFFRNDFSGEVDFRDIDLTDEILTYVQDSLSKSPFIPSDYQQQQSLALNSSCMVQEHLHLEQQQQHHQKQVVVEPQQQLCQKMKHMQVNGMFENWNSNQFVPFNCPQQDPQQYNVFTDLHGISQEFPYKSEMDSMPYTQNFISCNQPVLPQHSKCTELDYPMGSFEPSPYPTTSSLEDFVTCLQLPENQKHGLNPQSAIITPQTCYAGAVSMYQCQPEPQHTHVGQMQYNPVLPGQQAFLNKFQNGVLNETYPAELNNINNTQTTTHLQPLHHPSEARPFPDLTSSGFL
In short: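 Measured in HG2L7.5c1 cells: CellTiter-Fluor signal (30 min incubation, 37C) for viability, then luciferase luminescence (30 min, room temperature). Compound contact time was 24 h at 37C, following a 5 h pre-incubation.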

[15] = target: Peroxisome proliferator-activated receptor gamma (Homo sapiens) (UniProt P37231); experiment: qHTS assay to identify small molecule agonists of the peroxisome proliferator-activated receptor gamma (PPARg) signaling pathway (AID 743094; active means well fitted activation curve with a large enough effect in the signal ratio in the repeat runs, not every such curve was filed as active; the % refers to the signal ratio)
Chain of Peroxisome proliferator-activated receptor gamma (Homo sapiens) (P37231 whole entry, looked up): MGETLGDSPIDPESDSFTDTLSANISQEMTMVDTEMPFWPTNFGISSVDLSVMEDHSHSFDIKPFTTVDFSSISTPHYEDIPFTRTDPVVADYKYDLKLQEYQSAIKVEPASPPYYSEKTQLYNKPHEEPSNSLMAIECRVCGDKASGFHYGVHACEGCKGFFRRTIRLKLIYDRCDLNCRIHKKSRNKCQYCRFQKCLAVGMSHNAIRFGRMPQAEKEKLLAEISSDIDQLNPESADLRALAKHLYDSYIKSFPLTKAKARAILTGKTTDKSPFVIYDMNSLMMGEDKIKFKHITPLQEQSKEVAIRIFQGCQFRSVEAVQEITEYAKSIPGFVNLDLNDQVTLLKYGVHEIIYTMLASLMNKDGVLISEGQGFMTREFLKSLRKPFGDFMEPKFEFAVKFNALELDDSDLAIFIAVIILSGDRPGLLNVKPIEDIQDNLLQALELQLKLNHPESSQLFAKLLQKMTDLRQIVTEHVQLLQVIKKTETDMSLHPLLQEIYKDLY
In short: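 Following 5 h plating at 37C, PPARg-bla HEK293H cells receive compound or DMSO for 17 h; fluorescence intensity is recorded after LiveBLAzer B/G loading for 1 h at room temperature.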

[16] = target: Peroxisome proliferator-activated receptor gamma (Homo sapiens) (UniProt P37231); experiment: qHTS assay to identify small molecule antagonists of the peroxisome proliferator-activated receptor gamma (PPARg) signaling pathway (AID 743191; calls by dose curve; further: series mostly up to about 63 µM; nearly all actives have a fitted effect of over 30% in size)
In short: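 GeneBLAzer PPARg UAS-bla HEK293H cells, 5 h post-plating, exposed to compounds 17 h at 37C. LiveBLAzer B/G FRET substrate added for 1 h at room temperature; beta-lactamase reporter read by fluorescence intensity.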

Row | SMILES | Potency [1] | Potency [2] | outcome [3] | outcome [4] | outcome [5] | Potency [6] | Potency [7] | outcome [8] | Potency [9] | outcome [10] | outcome [11] | outcome [12] | Potency [13] | Potency [14] | outcome [15] | Potency [16]
1 | CCN(CC)CC(=O)Nc1c(C)cccc1C | inactive | inactive | inactive | inactive | inactive | inactive | inactive | inactive | inactive | inactive | inactive | inactive | – | – | – | –
2 | CC1COc2ccccc2N1 (configuration not stated) | inactive | inactive | inactive | inactive | inactive | inactive | inactive | inactive | inactive | inactive | inactive | inactive | inactive | 0.969 µM (active) | inactive | inactive
3 | CC(C)(C)OC(=O)c1ccc(O)cc1 | inactive | inactive | inactive | inactive | inactive | inactive | inactive | inactive | – | inactive | inactive | inactive | inactive | – | inactive | inactive
4 | COc1ccc(OC)c(Cl)c1 | inactive | inactive | inactive | inactive | inactive | inactive | inactive | inactive | – | inactive | inactive | inactive | inactive | inactive | inactive | inactive
5 | O=C(NCC(O)CO)c1c(I)c(C(=O)NCC(O)CO)c(I)c(N(CCO)C(=O)CO)c1I (configuration not stated) | inactive | inactive | inactive | inactive | inactive | – | inactive | inactive | – | – | inactive | – | – | – | – | –
6 | O=S(=O)(O)CCN1CCN(CCO)CC1 | inactive | inactive | inactive | inactive | inactive | inactive | – | inactive | – | inactive | – | inactive | inactive | inactive | inactive | inactive
7 | O=C(NCCN1CCOCC1)c1ccc(Cl)cc1 | inactive | inactive | inactive | inactive | inactive | inactive | inactive | inactive | inactive | inactive | inactive | inactive | inactive | – | inactive | inactive
8 | C#CC(C)N(C)C(=O)Nc1ccc(Cl)cc1 (configuration not stated) | inactive | inactive | inactive | inactive | inactive | inactive | – | – | inactive | inactive | inactive | inactive | inactive | – | inactive | inactive
9 | CC(=O)N[C@@H](CCC(=O)O)C(=O)O | inactive | inactive | inactive | inactive | inactive | inactive | inactive | inactive | – | inactive | inactive | inactive | inactive | inactive | inactive | inactive
10 | CC(C)CC(C)CC(C)CC(C)COC(=O)c1ccccc1C(=O)OCC(C)CC(C)CC(C)CC(C)C (configuration not stated) | inactive | inactive | inactive | inactive | inactive | inactive | inactive | inactive | inactive | inactive | inactive | inactive | inactive | inactive | inactive | –
11 | CCC(C=O)CC | inactive | inactive | inactive | inactive | inactive | inactive | inactive | – | inactive | inactive | inactive | inactive | inactive | inactive | inactive | inactive
12 | CCO[Si](CCCS)(OCC)OCC | inactive | inactive | inactive | inactive | inactive | inactive | inactive | inactive | inactive | inactive | inactive | inactive | inactive | inactive | inactive | –
13 | CC(CN)CC(C)(C)CCN (configuration not stated) | inactive | inactive | inactive | inactive | inactive | inactive | inactive | inactive | – | – | inactive | – | inactive | inactive | inactive | inactive
14 | FC(F)(F)c1ccccc1-n1ccnc1 | inactive | inactive | inactive | inactive | inactive | inactive | inactive | inactive | – | inactive | – | – | 6.68 µM (active) | inactive | inactive | inactive
15 | O=C(OCC1(COC(=O)c2cccnc2)CCCC(COC(=O)c2cccnc2)(COC(=O)c2cccnc2)C1O)c1cccnc1 | inactive | inactive | inactive | inactive | inactive | inactive | inactive | inactive | inactive | inactive | inactive | inactive | inactive | inactive | inactive | –
16 | BrCc1cccc(Oc2ccccc2)c1 | inactive | inactive | inactive | inactive | inactive | inactive | inactive | – | – | inactive | inactive | inactive | inactive | inactive | inactive | inactive
17 | C[Si](C)(C)C | inactive | inactive | inactive | inactive | inactive | inactive | – | – | inactive | inactive | inactive | inactive | inactive | inactive | inactive | –
18 | c1ccc2c(c1)ccc1c3ccccc3ccc21 | inactive | inactive | inactive | inactive | inactive | inactive | inactive | inactive | 24.8 µM (active) | – | – | inactive | inactive | – | inactive | inactive
